Measurements as given in PubChem BioAssay AID602428 (Sanford-Burnham Center for Chemical Genomics, 2012).
The whole screen tested about 2,500 compounds, of which about 980 (39%) were called active. A selection follows. Values without a mark were called inactive.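 The calls were made as follows: active = mean inhibition at 5 µM reaching about 45% (limit read from the data); inactive = the rest.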

Test: blockers of Gli reporter signaling – single concentration, luciferase luminescence, Sufu-KO-LIGHT cells, confirmation (AID 602428);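 also: plate controls were DMSO-treated cells for no effect and wells lacking cells for full effect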
Conditions: at 5 µM, hits give high values

Compound	inhibition
CCNC(=S)N(CCN(CC)CC)Cc1cc2cc3c(cc2[nH]c1=O)OCO3	20.6%
CCN1/C(=C/C(=S)Nc2ccccc2)Sc2ccccc21	9.5%
COc1ccccc1C1C2=C(COC2=O)Nc2cc3c(cc21)OCO3 (stereo not drawn)	48.7% (active)
CCCOc1ccccc1C1CC(=O)Nc2cc3c(cc21)OCO3 (stereo not drawn)	52.9% (active)
CCCCC(=O)NC(c1ccc(OC)c(OC)c1)c1ccc2cccnc2c1O (stereo not drawn)	55% (active)
CN(NC(=O)c1ccccc1F)c1nc(C(F)(F)F)nc2ccccc12	36.6%
COc1ccc2c(C)cc3nnnn3c2c1	17.3%
CCOC(=O)c1cnc(-n2nc(C)cc2C)nc1NNc1cc(C)nc(-c2ccccc2)n1	53.6% (active)
Cc1ccc(NC(=S)Nc2ccc(F)cc2)cc1	-13.7%
O=C(NC1CCN(C(=S)Nc2ccc(Cl)cc2)CC1)C1CCCCC1	10.8%
CC1(C)Cc2ccccc2/C(=C/C(=O)c2ccccc2)N1	27.6%
Cc1c(Cl)c([N+](=O)[O-])nn1Cc1ccc(C(=O)N/N=C\c2cc(Cl)ccc2O)o1	57.9% (active)
C/C(=N\NC(=O)Cc1ccc(Cl)cc1)c1ccccn1	86.9% (active)
CCOc1ccc(-n2c(O)c(/C=N/Nc3nc(C)cc(C)n3)c3ccccc3c2=O)cc1	78.3% (active)
Cc1ccc(-c2nc(CSCC(=O)NC3CCN(Cc4ccccc4)CC3)c(C)o2)cc1	23.9%
CC1(C)CC2CC(C)(CN2c2ncnc3ccc(Br)cc23)C1 (stereo not drawn)	41.5%
Cc1ccc(C(=O)C[n+]2cc(-c3ccccc3)n3c2CCCCC3)cc1	70.7% (active)
O=C1/C(=C/c2ccc(F)cc2)SC(=S)N1NS(=O)(=O)c1ccccc1	15.2%
CC(C)(C)c1ccc(Oc2ccc(N)cc2)cc1	80.1% (active)
CCN(CCO)C(=S)Nc1cc(C(=O)OC)ccc1C(=O)OC	21.2%
C/C(=N\Nc1ccc(Cl)nn1)c1ccccc1O	47.1% (active)
COC(=O)c1ccccc1NC(=O)C1(S(=O)(=O)c2ccc(Cl)cc2)CC1	15.8%
CN(C)C(CNC(=O)Cc1ccc([N+](=O)[O-])cc1)c1ccccc1 (stereo not drawn)	16.5%
c1c2c(cc3sc(N4CCCCC4)nc13)OCCO2	34.5%

Compound	inhibition
CCCCNc1nc2c(c(=O)n(C)c(=O)n2C)n1Cc1cccc(OC)c1	72.5% (active)
O=C(Nc1ccnn1C1CCN(C/C=C/c2ccc(F)cc2)CC1)C1CCCC1	21.9%
COc1cccc(-n2cc(C(=O)O)c3ccccc3c2=O)c1	22.9%
Cc1ccc(S(=O)(=O)NC(C)C(=O)Nc2ccccc2C(=O)N2CCCC2)cc1 (stereo not drawn)	14.3%
Cc1ccc(O)c(NC(=O)COc2cc(C)ccc2C)c1	76.8% (active)
COc1ccc(NS(=O)(=O)c2ccc(N3CCN(CCO)CC3)c([N+](=O)[O-])c2)cc1	45.5% (active)
Cc1ccc(S(=O)(=O)N2C[C@@H]3CCCC[C@@H]3[C@@H](C)[C@H]2c2cn(Cc3ccccc3)c3ccc(F)cc23)cc1	83.6% (active)
Cc1cc2[nH]ncc2cc1NC(=S)NC(=O)c1ccccc1	6.93%
O=C1C=C(c2ccnc3cc(Cl)ccc23)C[C@@H](c2ccc3c(c2)OCO3)C1	61% (active)
NS(=O)(=O)c1ccc(CCNC(=O)CCCn2c(SCC(=O)N3CCCC3)nc3ccsc3c2=O)cc1	8.32%
COc1ccc(NC(=O)[C@H](NC(=O)[C@@H]2Cc3ccccc3CN2)c2ccccc2)cc1	17.9%
Cc1cc(NC(=O)c2cccc(N3C(=O)CCC3=O)c2)no1	20.1%
CCc1c(C)nc2cc(C)[nH]n2c1=O	29.9%
COc1ccc(OC)c(Cc2cnc3nc(N)nc(N)c3c2C)c1	51.4% (active)
CCN(CC)S(=O)(=O)c1ccc(Cl)c(C(=O)NC(C)C(c2cccs2)N2CCCC2)c1 (stereo not drawn)	15.2%
O=C(CN1CCN(S(=O)(=O)c2cc(Cl)ccc2Cl)CC1)c1ccc(O)c(O)c1	22.3%
Cc1cccc(NS(=O)(=O)c2ccc(-c3cnc(C4CC4)o3)cc2)c1	36.7%
COC(=O)Cc1[nH]n(-c2nc3ccccc3s2)c(=O)c1C(C)=Nc1ccc(OC)cc1	91.5% (active)
Cc1cc([N+](=O)[O-])c(-c2ccc(/C=N/n3cnnc3)o2)cc1Cl	15.1%
O=C(NCCOCc1ccc(Cl)cc1)c1ncn[nH]1	9.09%
CC(=O)OCCC(C)C	21.6%
Cc1nn(C)c(Cl)c1CN1CCC(n2nccc2NC(=O)C2CCCC2)CC1	14%
COc1ccccc1CCNC(=O)C(=O)NCCC1CCCCN1S(=O)(=O)c1cccs1 (stereo not drawn)	48.8% (active)
CCCOc1ccc(Cc2c(Cl)nc(SC)nc2NC)cc1	60.5% (active)

Compound	inhibition
CC(=O)N1CCCc2cc(S(=O)(=O)N3CCCC(C(=O)N4CCN(c5cccc(Cl)c5)CC4)C3)ccc21 (stereo not drawn)	66.9% (active)
CN(C)c1cc[n+](Cc2ccccc2)cc1	53% (active)
COc1cc(C(=O)OC2CCOC2=O)c([N+](=O)[O-])cc1OC (stereo not drawn)	7.05%
c1ccc(-n2nnnc2N2CCOCC2)cc1	6.89%
C=CCn1c(SCC(=O)CC(=O)OCC)nc2cc(C(=O)N3CCC(C(N)=O)CC3)ccc2c1=O	20.4%
CC(=O)c1c(C)[nH]c(C(=O)OCC(=O)Nc2sc3c(c2C#N)CCCC3)c1C	59% (active)
Cc1ccccc1C(=O)NC(=S)Nc1ccc(N2CCN(C(=O)c3ccccc3)CC2)cc1	64.5% (active)
COc1ccc2nc(SCC(=O)Nc3c(C)cc(C)cc3C)[nH]c2c1	23.1%
CCOC(=O)c1cnc(Nc2nc3ccccc3o2)nc1CSC(=S)N1CCCCC1	35.3%
O=c1c2ccccc2nc2n1C(CSCc1cccc(C(F)(F)F)c1)CS2 (stereo not drawn)	67.6% (active)
CCC(Cc1ccccc1)NC(=O)C1CCCCC1 (stereo not drawn)	6.07%
CCOC(=O)c1ccc(NC(=O)Cn2cnc3cc(C)c(C)cc32)cc1	76.1% (active)
O=C(Nc1cc2c3c(c1)C1CCCC1CN3CC1CCCC21)c1ccc([N+](=O)[O-])cc1 (stereo not drawn)	79% (active)
CCN(CC)CCNC(=O)c1ccc(NC(=O)c2cc(-c3ccncc3)nc3ccccc23)cc1	23%
O=C(Cn1cc(C(=O)C2CC2)c2ccccc21)Nc1ccccc1Cl	60.3% (active)
COC(=O)c1ccc(CSc2nnc(N)s2)o1	37.1%
COc1ccccc1/C=C/CN1CCC(CO)(Cc2ccccc2)CC1	12.3%
Cc1ccc(S(=O)(=O)N(Cc2cc3ccccc3[nH]c2=O)CC2CCCO2)cc1 (stereo not drawn)	21.7%
O=C(C[C@H]1C/C=C\C[C@@H](NC(=O)OCC2c3ccccc3-c3ccccc32)C(=O)O[C@@H](c2ccccc2)CNC1=O)N[C@H](CO)Cc1ccccc1	57.2% (active)
CC1CC2=C(CC1/C=N/NC(N)=S)C(C)(C)CCC2 (stereo not drawn)	49.3% (active)
Cc1cc(C(=O)CSc2nc(N)cc(=O)[nH]2)c(C)n1-c1cccc(F)c1	55.4% (active)
O=C(CN1C(=O)c2ccccc2S1(=O)=O)N1CCc2ccccc21	57.7% (active)
CCN(CC(=O)Nc1cc(Cl)ccc1C)C(=O)CSCc1ccc(C)cc1	28.9%
C=CCNC(=S)/N=c1/ccccn1Cc1ccccc1	50.8% (active)

Compound	inhibition
CCOc1cccc(/C=N/NC(=S)NCCN2CCOCC2)c1O	24.5%
Brc1c(CSc2nncc3ccccc23)nc2ccccn12	12.7%
CC(C)Oc1ccc(CN2CCC(n3nccc3NC(=O)c3cccnc3)CC2)cc1	23.4%
COc1ccc(OC)c(/C=N/NC(=O)c2ccc[n+](CC(=O)c3ccccc3)c2)c1	13.3%
CC[n+]1c(C)n(-c2ccccc2)c2ccc(NC(C)=O)cc21	80.2% (active)
COc1ccc(Cn2c(-c3ccc(Cl)cc3)c[n+]3ccccc23)cc1	63.2% (active)
CCCc1nc(N)nc2c1C(=O)CC(C)(C)C2	16.9%
Cn1c(=O)c2c(nc(NCCc3ccccc3)n2Cc2ccccc2)n(C)c1=O	57.1% (active)
CN(C)CCN(C(=O)C1CCCCC1)c1nc2cc3c(cc2s1)OCO3	14.1%
COc1ccc(Cc2nnc(N/N=C/c3ccccc3O)[nH]c2=O)cc1OC	73.7% (active)
CC(C)(CNC(=O)c1ccc(Cl)c(S(=O)(=O)N2CCc3ccccc3C2)c1)N1CCOCC1	22.8%
COCCn1c(CN2CCC(Cc3ccccc3)CC2)nc2c1c(=O)n(C)c(=O)n2C	58.7% (active)
O=C(Nc1cccc(S(=O)(=O)Nc2ccc(Cl)cc2)c1)c1ccc2c(c1)OCCO2	37.7%
CC(C)OCC(O)CN1CCN(C(c2ccccc2)c2ccccc2)CC1 (stereo not drawn)	10.4%
N#CC(C#N)=CN=c1ccn(Cc2ccc(Cl)cc2Cl)cc1	50.9% (active)
Cc1ccc(-c2nc3c(cnn3-c3ccccc3)c(=O)o2)cc1	38.2%
COc1ccc(/C=N/N=C2/C(=O)Nc3ccccc32)cc1O	21.9%
CCn1c(SCc2ccccc2)nc2cc(OC)c(OC)cc2c1=O	25.4%
C=CCOc1nc2c(c(=O)n(C)c(=O)n2C)n1Cc1ccc(Cl)cc1Cl	50.9% (active)
Cc1ccsc1C(=O)OCC(=O)c1cc(C)n(CC2CCCO2)c1C (stereo not drawn)	85.5% (active)
CCc1c(C)[nH]c(=S)c(C#N)c1C	25.3%
